HT1080NT lethal – kills 2HG-producing HT-1080-NT fibrosarcoma cells | HT-1080-NT fibrosarcoma viability, CellTiter-Glo ATP luminescence, 48 h | Potency, µM (titrated, usually from 46.1 µM), without a hit: at the highest dose activity, negative = less viability, most hits filed as cytotoxic | actives 1.6% (n = 360,000) | AID 686970;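 further: NT is the 2HG producing partner of a matched IDH1 knockdown line; potency means the concentration at half of the fitted maximal effect; 0% = DMSO-treated cells and -100% = media-only wells without cells; nearly all actives have a fitted effect of over 55% in size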
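Fibrosarcoma NT cells, 750 per well in 5% FBS RPMI, were exposed to compound for 48 hours. Viability: CellTiter-Glo luminescence.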
IL-1B inflam inh – inflammasome signaling inhibition, IL-1 beta readout; activity change, % at 57.5 µM; AID 743279; actives 4.7% (n = 360,000); THP-1 LPS/ATP IL-1B secretion, AlphaLISA, 16 h; stronger effect = lower value; in the data active means activity change below about -50%; inconclusive means mostly about -30% to -49%
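Secreted IL-1B measured by AlphaLISA bead assay after 16 h compound exposure of THP-1 cells; compounds (final up to 57.5 uM) added 1 h before LPS (250 ng/mL) and ATP (1.25 mM) stimulation; lower signal means less secretion.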
12-LOX inh – ALOX12 (human) lipoxygenase inhibition; P18054; purified 12hLO, xylenol orange hydroperoxide absorbance; Potency, µM (highest dose often 108 µM), for inactives: top-dose activity change, negative = inhibition, hits mostly inhibitors; actives 1.1% (n = 580,000); further: potency means the concentration at half of the fitted maximal effect
Target sequence (P18054 whole entry, looked up): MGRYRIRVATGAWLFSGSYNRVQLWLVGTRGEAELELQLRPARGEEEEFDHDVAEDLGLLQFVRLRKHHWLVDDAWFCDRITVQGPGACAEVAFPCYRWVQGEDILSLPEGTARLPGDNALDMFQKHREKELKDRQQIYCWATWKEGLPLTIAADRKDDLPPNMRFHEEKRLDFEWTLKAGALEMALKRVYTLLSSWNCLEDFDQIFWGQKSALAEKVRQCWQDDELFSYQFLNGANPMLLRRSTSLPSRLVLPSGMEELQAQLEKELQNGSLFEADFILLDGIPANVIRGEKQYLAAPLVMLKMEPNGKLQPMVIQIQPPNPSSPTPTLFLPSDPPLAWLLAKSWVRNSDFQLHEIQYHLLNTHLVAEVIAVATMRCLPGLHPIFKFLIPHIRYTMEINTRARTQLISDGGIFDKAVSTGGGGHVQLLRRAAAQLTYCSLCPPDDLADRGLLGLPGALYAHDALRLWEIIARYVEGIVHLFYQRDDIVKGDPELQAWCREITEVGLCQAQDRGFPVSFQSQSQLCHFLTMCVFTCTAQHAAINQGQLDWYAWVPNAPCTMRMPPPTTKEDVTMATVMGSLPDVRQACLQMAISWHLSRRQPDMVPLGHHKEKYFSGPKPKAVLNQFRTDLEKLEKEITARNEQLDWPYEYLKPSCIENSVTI
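Purified human 12hLO (150 nM final) in 25 mM Hepes, 0.01% Triton X-100, pH 7.0 was preincubated 15 min at room temperature with compound. Then 40 uM arachidonic acid was added, 30 min. Hydroperoxide was read by Fe-XO absorbance ratio 573/405 nm.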
TDP1 cell noCPT – qHTS for Inhibitors of human tyrosyl-DNA phosphodiesterase 1 (TDP1): qHTS in cells in absence of CPT | AID 686978, 2013 | DT40 Tdp1-/- hTDP1 cells, no CPT, ATP luminescence, 48 h | actives 15% (n = 420,000) | Potency, µM (highest dose often 46.2 µM), for the others: at the top dose activity change, negative = growth inhibition, actives largely listed as inhibitors; further: potency means the concentration at half of the fitted maximal effect; nearly all actives have a fitted effect of over 55% in size
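No-CPT arm: Tdp1-/-;hTDP1 DT40 cells (400/well) plus compounds, incubated ≥48 hr at 37 °C. Readout CellTiter-Glo luminescence.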
HT1080 IDH1KD tx – HT-1080 IDH1 knockdown cell toxicity (counter line); HT-1080 IDH1 knockdown viability, ATP luminescence, 48 h; Potency, µM (titrated, usually from 46.1 µM), for the others: at the highest dose activity, negative = toxicity, hits mostly cytotoxic; actives 2% (n = 360,000);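 further: potency means the concentration at half of the fitted maximal effect; 0% = DMSO wells and -100% = cell-free medium wells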
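Cytotoxicity counter-line: IDH1KD HT-1080, 48 h, CellTiter-Glo. Curves classed by r2, magnitude and activity.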
DT40 TDP1 CPT – DT40-hTDP1 cell growth loss with CPT; actives 12% (n = 420,000); AID 686979; chicken DT40 Tdp1-/-;hTDP1 cells + 20 nM CPT, ATP luminescence, 48 h; Potency, µM (titrated, usually from 46.2 µM), for the others: at the highest dose activity change, negative = growth inhibition, hits mostly inhibitors; further: potency means the concentration at half of the fitted maximal effect; nearly all actives have a fitted effect of over 55% in size
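Chicken DT40 Tdp1-/- cells stably complemented with human TDP1 were seeded at 400 cells/well in medium containing 20 nM camptothecin, exposed to pin-transferred compounds, and grown at 37 °C for at least 48 hr. Viability was read as ATP luminescence.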
Numbers without * were called inactive; ? = inconclusive; / = no result given; [ ] = another dose, or the depositor's remark. This excerpt belongs to a sample that is enriched for hits. Unless noted, the call rests on the fitted dose curve; in most records, active means well fitted curve in the direction sought with a large enough effect; inconclusive means small, poorly fitted or top-dose-only effect, or another doubt; inactive means no such curve, though single readings can be large; an effect the other way counts as inactive or inconclusive. Unless noted, on the % scale 0 is the no-effect control and ±100 the full control effect.

SMILES | HT1080NT lethal | IL-1B inflam inh | 12-LOX inh | TDP1 cell noCPT | HT1080 IDH1KD tx | DT40 TDP1 CPT
Cn1c(SCC(=O)Nc2ccccc2)nc2ccccc2c1=O | -18.1% | ? | 16.5% | ? | -17.5% | 2.91µM*
O=C(Nc1ccc(SC(F)F)cc1)c1cc(-c2ccccc2)nc2ccccc12 | / | / | 39.8µM* | / | / | /
COC(=O)c1[nH]c2ccc(C)cc2c1NC(=O)C(C)N1CCN(C2CCCCC2)CC1 (stereo unspecified) | ? | 13.1 | ? | ? | -4.8% | -8.7%
CCOC(=O)[C@]12CCCC=C1N(Cc1ccccc1)C(=O)[C@H](CC(=O)NCC13CC4CC(CC(C4)C1)C3)C2 | ? | -25.4 | -24.0% | ? | ? | ?
O=C(c1ccc(F)cc1)N1CCn2c(nn(-c3ccc(F)cc3)c2=O)C1 | / | / | 24.1% | / | / | /
CCc1c(C#N)c(SCCC(=O)Nc2cccc(OC)c2)nc2c1C(=O)CC(C)(C)C2 | -4.3% | 0.0 | 0.0% | 16.4µM* | -11.2% | ?
Cc1ccc(C(=O)N2CCCCCC2c2nnc(-c3ccccc3)o2)cn1 (stereo unspecified) | / | / | 34.1% | / | / | /
O=C(c1cncc(F)c1)N1CCOCC2(CN(Cc3cc(F)cc(F)c3)C2)C1 | / | / | 13.0%[176 µM] | / | / | /
COc1cccc(N2C(=O)CN(Cc3cc(OC)c(OC)c(OC)c3)C2=S)c1 | 1.0% | 26.6 | 0.0% | 20.6µM* | 1.6% | -3.4%
O=C(Nc1ccn(Cc2c(F)c(F)c(F)c(F)c2F)n1)c1ccc(COc2ccccc2Cl)cc1 | 10.4%[9.24 µM] | 0.0 | -6.6% | ? | ? | -17.8%
COC(=O)c1ccc(C(=O)Oc2ccc3c(c2)CCC3)cc1 | / | / | 12.6% | / | / | /
O=C(CNC(c1ccccc1)c1ccccc1)Nc1c(F)cccc1F | -14.0% | 6.4 | -8.6% | 16.4µM* | -23.3% | ?
COc1ccccc1-n1nc(-c2c(C)nc3scc(CC(=O)NCCC(C)C)n3c2=O)cc1C | / | / | 66.2% | / | / | /
CCc1cccc(C)c1Nc1c(-c2cccc(O)c2)nc2nc(C)cc(C)n12 | / | / | 3.3% | ? | / | ?
CN1C(=S)NC(C)(C)CC1(C)c1ccc(O)cc1O (stereo unspecified) | 5.8% | 7.9 | ? | 1.4% | 1.2% | -1.0%
COc1ccc(-c2nc3scc(CCNS(=O)(=O)c4c(C)noc4C)n3n2)cc1OC | / | / | -19.6% | ? | / | -21.2%
c1ccc(-n2nnnc2Sc2ncnc3sc4c(c23)CCCC4)cc1 | 7.1% | -25.2 | 0.1% | 3.26µM* | -0.8% | 4.11µM*
O=C(NCCSc1c(-c2ccc(Cl)cc2)[nH]c2ccccc12)c1ccc(S(=O)(=O)N2CCOCC2)cc1 | / | / | -2.8% | 3.66µM* | / | 3.66µM*
COc1cccc(NC(=O)CC(=O)Nc2ccc3nc4n(c(=O)c3c2)CCCCC4)c1 | / | / | -16.9% | -8.1% | / | 3.2%
COc1cccc(NC(=O)N[C@H]2C[C@@H](C(=O)N[C@@H](CCCNC(=O)C=C(C)C)C(N)=O)N(C(=O)C=C(C)C)C2)c1 | / | / | 5.0% | / | / | /
CCOC(=O)c1cc(C#N)c(SC(C(=O)N2CCCCC2)c2ccccc2)nc1C (stereo unspecified) | / | / | / | 10µM* | / | ?
CCOC(=O)C1(CC2CCCCO2)CCN(Cc2ccccc2-c2ccco2)CC1 (stereo unspecified) | 3.6% | 39.6 | ? | 20.6µM* | 9.7% | ?
CCc1c(C(=O)NC2CCN(C)CC2)csc1C | / | / | 10.2% | / | / | /
COc1ccc(-c2cnnc(N/N=C/c3ccc(O)c(O)c3)n2)cc1 | ? | -4.9 | ? | 9.2µM* | ? | 7.31µM*
Cc1ccc(C(=O)NC(C)(C)CO)cc1 | / | / | -21.0% | / | / | /
SMILES | HT1080NT lethal | IL-1B inflam inh | 12-LOX inh | TDP1 cell noCPT | HT1080 IDH1KD tx | DT40 TDP1 CPT
CCOCCCn1c(SCC(=O)Nc2ccc(NC(C)=O)cc2)nc2ccccc2c1=O | -1.3% | 0.0 | 5.3% | -6.4% | -0.7% | -13.4%
CN(C[C@H](Cc1ccccc1)N(C[C@@H](CC1CCCCC1)N(CCc1ccccc1)N=O)N=O)N=O | 11.7% | 27.8 | -5.9% | ? | 8.5% | ?
O=C(ONC1=NCCCCC1)c1c(F)cccc1F | -21.5% | -7.5 | 104.6% | ? | -7.9% | 16.4µM*
Cc1ccccc1Nc1c(C)c(C)nc2ncnn12 | -21.6% | 2.8 | 7.8% | 20.6µM* | -19.9% | 16.4µM*
COc1ccc(CC(=O)NCc2ccccc2)cc1 | ? | 28.5 | 0.0% | 2.91µM* | 8.2µM* | 2.59µM*
Cc1ccc(C(=O)Nc2cccc(S(=O)(=O)N3CCOCC3)c2)cc1[N+](=O)[O-] | -5.3% | -4.3 | -8.8% | ? | -0.7% | 11.6µM*
CCOc1ccc(OCc2ccc(C(=O)NCc3ccncc3)o2)cc1 | -15.4% | ? | -2.3% | -29.7% | 3.1% | 16.4µM*
CN(C)c1ccc(C=Cc2nccc3ccccc23)cc1 | ? | -22.2 | ? | ? | 20.6µM* | ?
CCCCN(C)C(=O)c1ccc(Nc2nc(C(N)Cc3ccccc3)cs2)nc1 (stereo unspecified) | 23.1µM* | -7.4 | 26.5% | 14.6µM* | -27.0% | 23.1µM*

Source: PubChem
